# Assay results from the supplement of paper PMC7595190.
# Values without a mark were called inactive.
# Columns and labels:
# Assay in all cases: CellTox Green cytotoxicity fluorescence relative to DMSO vehicle (fold of vehicle RFU); higher = more cell death (loss of membrane integrity), active = 2 or more
# CMK = test system: CMK
# In short: (§1)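 CellTox Green reagent was added when MV4-11, CMK and Kasumi-1 cells were seeded at 4.0 × 10^4 cells per well, and single compounds from the Selleckchem apoptosis library were added at final 0.01, 0.1 and 1 µM in DMSO (vehicle 0.1% DMSO). Fluorescence at Ex 485 nm and Em 520 nm was read after 24, 48 and 72 h at 37 °C, 5% CO2. The reported cytotoxicity corresponds to loss of membrane integrity, given as fold of the DMSO vehicle.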
# Kasumi-1 = test system: Kasumi-1
# In short: as §1
# MV4-11 = test system: MV4-11
# In short: as §1
Structure (SMILES),"CellTox Green cytotoxicity fluorescence (CMK; 0.01 µM, 24 h)","CellTox Green cytotoxicity fluorescence (CMK; 0.01 µM, 48 h)","CellTox Green cytotoxicity fluorescence (CMK; 0.01 µM, 72 h)","CellTox Green cytotoxicity fluorescence (CMK; 0.1 µM, 24 h)","CellTox Green cytotoxicity fluorescence (CMK; 0.1 µM, 48 h)","CellTox Green cytotoxicity fluorescence (CMK; 0.1 µM, 72 h)","CellTox Green cytotoxicity fluorescence (CMK; 1 µM, 24 h)","CellTox Green cytotoxicity fluorescence (CMK; 1 µM, 48 h)","CellTox Green cytotoxicity fluorescence (CMK; 1 µM, 72 h)","CellTox Green cytotoxicity fluorescence (Kasumi-1; 0.01 µM, 24 h)","CellTox Green cytotoxicity fluorescence (Kasumi-1; 0.01 µM, 48 h)","CellTox Green cytotoxicity fluorescence (Kasumi-1; 0.01 µM, 72 h)","CellTox Green cytotoxicity fluorescence (Kasumi-1; 0.1 µM, 24 h)","CellTox Green cytotoxicity fluorescence (Kasumi-1; 0.1 µM, 48 h)","CellTox Green cytotoxicity fluorescence (Kasumi-1; 0.1 µM, 72 h)","CellTox Green cytotoxicity fluorescence (Kasumi-1; 1 µM, 24 h)","CellTox Green cytotoxicity fluorescence (Kasumi-1; 1 µM, 48 h)","CellTox Green cytotoxicity fluorescence (Kasumi-1; 1 µM, 72 h)","CellTox Green cytotoxicity fluorescence (MV4-11; 0.01 µM, 24 h)","CellTox Green cytotoxicity fluorescence (MV4-11; 0.01 µM, 48 h)","CellTox Green cytotoxicity fluorescence (MV4-11; 0.01 µM, 72 h)","CellTox Green cytotoxicity fluorescence (MV4-11; 0.1 µM, 24 h)","CellTox Green cytotoxicity fluorescence (MV4-11; 0.1 µM, 48 h)","CellTox Green cytotoxicity fluorescence (MV4-11; 0.1 µM, 72 h)","CellTox Green cytotoxicity fluorescence (MV4-11; 1 µM, 24 h)","CellTox Green cytotoxicity fluorescence (MV4-11; 1 µM, 48 h)","CellTox Green cytotoxicity fluorescence (MV4-11; 1 µM, 72 h)"
CNC(=O)c1ccccc1Nc1cc(Nc2ccc(N3CCOCC3)cc2OC)ncc1C(F)(F)F,0.924,0.935,0.912,0.928,0.933,0.917,0.946,1.02,0.957,0.924,0.952,0.976,0.976,0.988,0.96,0.928,1.03,1.08,0.941,0.941,0.949,0.936,0.967,0.972,0.979,1.18,1.39
CCN(CC)CCNC(=O)c1c(C)[nH]c(/C=C2\C(=O)Nc3ccc(F)cc32)c1C [Sunitinib],1.02,1.01,0.896,1,0.997,0.964,1.05,1.16,1.04,0.988,1.01,1.11,1.03,1.15,1.18,1.08,1.32,1.45,1.02,1.06,1.04,1.09,1.42,1.78,1.11,1.44,1.72
Cc1cccc(CC(=O)N2CCc3c2ccc(-c2cn(C)c4ncnc(N)c24)c3F)n1,0.981,0.975,0.966,1,0.997,1,1,1.05,0.907,1.03,1.02,1.02,1.01,1.02,1.04,1.03,1.03,1.04,1.04,1.04,1.06,1.02,1.01,1.02,1.03,1.03,1.04
CCS(=O)(=O)N1CCN(c2ccc(Nc3ncc(C(N)=O)c(NC4CC4)n3)cc2)CC1 [Cerdulatinib],0.961,0.986,0.983,0.961,1.07,0.888,1.13,1.64,1.34,0.959,0.983,1.01,0.98,1.06,1.07,0.928,1.08,1.15,0.937,0.94,0.941,0.942,0.965,0.965,0.949,1.07,1.11
CN(C)CC[C@H](CSc1ccccc1)Nc1ccc(S(=O)(=O)NC(=O)c2ccc(N3CCN(Cc4ccccc4-c4ccc(Cl)cc4)CC3)cc2)cc1[N+](=O)[O-],0.932,0.938,0.907,0.982,0.992,1.02,1.48,1.67,1.52,1.07,1.11,1.18,1.17,1.49,1.66,1.44,1.81,1.84,0.961,1.15,1.31,1.08,1.59,1.88,1.27,2.34 (active),2.59 (active)
N#Cc1ccc(-c2c(-c3ncn[nH]3)sc(N3CCOCC3)c2C#N)c(F)c1,0.974,0.999,1.04,0.969,0.994,0.919,1.03,1.13,0.932,0.959,0.958,0.957,0.991,1.05,1.05,0.985,1.3,1.41,0.973,0.967,0.969,0.972,0.993,0.991,1.01,1.13,1.13
O=C(NS(=O)(=O)c1ccc(Br)s1)c1ccc(Cl)cc1Cl [Tasisulam],0.98,0.972,0.934,0.99,0.99,0.959,0.986,1,0.903,1.02,1.02,1.01,1.01,0.99,0.984,0.975,0.963,0.96,0.957,0.955,0.954,0.99,0.984,0.992,1,0.989,1
CC(=O)O/N=C1/C(c2c(O)[nH]c3cc(Br)ccc23)=Nc2ccccc21 [BIO-acetoxime],1.02,0.999,0.97,0.981,0.97,0.981,0.973,0.945,1.12,1.05,1.05,1.04,1.02,1.04,1.04,0.974,1.07,1.11,1.7,1.57,1.56,1.03,1.11,1.17,1.02,1.2,1.36
COc1cc(C(=O)O)ccc1NC(=O)[C@@H]1N[C@@H](CC(C)(C)C)[C@](C#N)(c2ccc(Cl)cc2F)[C@H]1c1cccc(Cl)c1F [Idasanutlin],0.938,0.944,0.96,0.943,0.953,1.01,0.963,1.01,0.933,1.01,0.971,0.962,0.966,0.949,0.947,1.01,1.03,1.03,0.983,0.967,0.97,0.971,0.958,0.972,0.967,1.03,1.1
CCCCNc1ncc2c(-c3ccc(CN4CCN(C)CC4)cc3)cn([C@H]3CC[C@H](O)CC3)c2n1,0.987,0.978,1,1.07,1.31,1.32,1.13,1.75,1.98,1.06,1.01,1.02,1.05,1.18,1.32,1.1,1.62,1.93,1.03,1.16,1.28,1.04,1.47,2.1 (active),1.08,1.7,2.22 (active)
CC[C@@]1(O)C(=O)OCc2c1cc1n(c2=O)Cc2cc3cc(O)ccc3nc2-1 [(S)-10-Hydroxycamptothecin],0.964,1.06,1.19,1.56,2.2 (active),2.02 (active),0.988,1.01,0.878,0.962,0.972,0.997,0.972,1.07,1.27,0.98,1.23,1.59,1.01,1.35,1.89,1.09,1.65,1.93,1.27,2.3 (active),2.45 (active)
O=C1CCC(N2C(=O)c3ccccc3C2=O)C(=O)N1 (centres undefined) [Thalidomide],0.979,0.985,0.989,0.945,0.95,0.986,0.982,0.962,1.19,0.98,0.96,0.95,0.938,0.934,0.908,0.972,0.981,0.997,0.964,0.959,0.973,0.954,0.962,0.958,0.952,0.965,1.12
